The nature of assay [1]: Her2 expression decrease, cell viability multiplex – SKBR3 breast tumor cells, AlphaScreen, ATP viability, primary screen (AID 461;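 active = Her2 level under about 52% in both replicate screens, with viability over 70% of control, limit read from the data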;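 for Her2 level: lower value means less Her2 protein in the cells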;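 for viability: percent of carrier control wells set as 100% viability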). The settings on record: SKBR3 Her2 protein level, 18-24 h, measured here: SKBR3 viability, ATP luminescence, at 10 µM.
Assay [2] deals with Receptor tyrosine-protein kinase erbB-2 (Homo sapiens) (UniProt P04626). The assay is described as above. The settings on record: 18-24 h, at 10 µM, stronger effect = lower value.
The nature of assay [3]: reduced viability of SK-BR-3 breast cancer cells – cell-based, 24 h, human, pilot screen (AID 572;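 active = viability at or below 10% of carrier control in both of two separate runs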;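 note: compound exposure lasted between 18 and 24 h rather than exactly 24 h; 100% = carrier-treated control wells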). The settings on record: SK-BR-3 viability, CellTiter-Glo luminescence, at 10 µM, stronger effect = lower value.
The nature of assay [4]: HUVEC growth inhibition – cell-based, human, primary screen (AID 575;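 active = viability at or below 30% in both replicate assays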;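 note: 100% = median of untreated cell wells with 0.1% DMSO on each plate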). The settings on record: HUVEC proliferation, CellTiter-Glo luminescence, 72 h; at 10 µM; stronger effect = lower value.
The nature of assay [5]: H69AR cell proliferation blockers – human, duplicate replicates, primary screen (AID 580;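 active = viability at or under a set limit in both replicates, limit being median viability minus 3 SD, cut at about 48% in these data, passing the limit was not always enough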;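 note: 100% = mean luminescence of untreated wells and 0% = no signal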). The note with it: H69AR lung tumor cells viability, ATP luminescence, 72 h; at 10 µM; stronger effect = lower value.
Assay [6] in a line: MRP1 drug-resistance reversers in H69AR cells – cell-based, doxorubicin co-treatment, pilot screen (AID 601;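 active = viability loss from added drug above about 55%, and viability with drug at most 40%, in both replicates, limit read from the data, passing the limit was not always enough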). The settings on record: CellTiter-Glo, 72 h, at 10 µM; for differential viability (reversal): stronger effect = higher value.
A short description of assay [7]: yeast transport mutant growth inhibition pilot in 384-well plates, post-Golgi transport modulator project (AID 636; in the data active = inhibition above about 31%). The note with it: absorbance 615 nm, about 18 h, stronger effect = higher value.
Assay [8] in a line: growth suppression of yeast trafficking mutant, preliminary HTS, modulators of trafficking downstream of Golgi apparatus project, 1536-format plate, OD 615 nm (AID 637; in the data active = inhibition above about 30%). The settings on record: yeast transport mutant growth, absorbance 615 nm, 18 h; stronger effect = higher value.
A short description of assay [9]: S. cerevisiae growth inhibition in permissive medium (OD615), pilot counter-assay for S. cerevisiae lifespan shortening project, permissive growth control (AID 705;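 active = growth inhibition above 25% in both replicates, a cutoff set 3 SD above the mean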). The settings on record: OD615, 24 h, at 10 µM, stronger effect = higher value.
The nature of assay [10]: S. cerevisiae growth inhibition in restrictive medium, OD615, pilot screen, restrictive growth control, yeast lifespan reduction project (AID 706;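 active = growth inhibition above a set limit, 3 SD over mean compound inhibition, in both replicates, cut at about 43% in these data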;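 note: modified DeaD lifespan yeast strain shifted to restrictive glucose medium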). The note with it: OD615, 48 h, at 10 µM, stronger effect = higher value.
The nature of assay [11]: doxorubicin toxicity protection in MRP-1 cells – H69AR cells, CellTiter-Glo, duplicate, MRP-1 activator project, pilot screen (AID 807).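 Note: compound pretreatment 18-22 h then 72 h combined with doxorubicin; 0% = doxorubicin alone and 100% = vehicle without doxorubicin.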 The settings on record: H69AR viability with doxorubicin, CellTiter-Glo luminescence; at 10 µM; stronger effect = higher value.
Assay [12] is described as follows: viability of HCT116 without oncogenic beta-catenin – human colon tumor cells, pilot screen (AID 823;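 active = cell viability at or below a set limit in both duplicate runs, the limit being the all-compound median minus 4 SD, cut at about 23% in these data, passing the limit was not always enough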;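 note: 0% = wells killed by 20 µM Hyamine and 100% = untreated DMSO cell wells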). The note with it: HCT116 beta-catenin knockout viability, CellTiter-Glo, 60 h; at 10 µM; stronger effect = lower value.
A short description of assay [13]: viability of PTEN-null HCT116 cells – cell-based, HCT116 clonal line, CellTiter-Glo, pilot screen (AID 824;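 active = viability at or below 27.92% in each of two runs, the all-compound median minus 4 SD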;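 note: 0% = 20 µM Hyamine control and 100% = vehicle cell control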). The note with it: HCT116 PTEN-deleted viability, 60 h, at 10 µM, stronger effect = lower value.
A short description of assay [14]: RAM pathway blockade in budding yeast – dse1pr::URA3 reporter, 5-FOA selection, pilot screen (AID 869;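 active = inhibition over a set limit, the all-compound mean plus 3 SD, in both replicate runs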;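 note: 0% = DMSO wells with no growth and 100% = 10 µM 1-NA-PP1 with full growth; RAM network block rescues cells from 5-FOA so hits raise OD615 growth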). The settings on record: S. cerevisiae dse1pr::URA3 5-FOA growth, OD615, 2 d; at 10 µM; stronger effect = higher value; strain carries analog-sensitive mutant Cbk1 kinase.
The nature of assay [15]: RAM signaling pathway blockade in yeast – S. cerevisiae, Pdr1DBD-CYC8 efflux-inhibited sensitized strain, primary screen (AID 1298;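 active = RAM network inhibition above 8.4% in each of two replicates, 3 SD over the compound average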;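 note: 0% = DMSO untreated cells without growth and 100% = 10 µM 1-NA-PP1 full growth; higher means more yeast growth rescued from 5-FOA killing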). The note with it: S. cerevisiae cbk1-as DSE1-URA3 strain, 5-FOA growth OD615, 2 d; at 50 µM; stronger effect = higher value.
The mark [16] stands for this setting: H69AR cells + 2 uM doxorubicin, measured here: viability with 2 uM doxorubicin, stronger effect = lower value.
Setting [17] is: H69AR cells, compound alone cytotoxicity.

The values below come from PubChem BioAssay.

Inconclusive results are not listed. The source made the active and inactive calls.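 Rule for the calls, unless noted: active = viability increase at or above a cutoff of the median across tested compounds plus 3 SD (cut at about 8.5% in these data, passing the limit was not always enough); inconclusive = some gains above the cutoff, reason not given; inactive = the rest.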

Chain of Receptor tyrosine-protein kinase erbB-2 (Homo sapiens) (P04626 whole entry, looked up): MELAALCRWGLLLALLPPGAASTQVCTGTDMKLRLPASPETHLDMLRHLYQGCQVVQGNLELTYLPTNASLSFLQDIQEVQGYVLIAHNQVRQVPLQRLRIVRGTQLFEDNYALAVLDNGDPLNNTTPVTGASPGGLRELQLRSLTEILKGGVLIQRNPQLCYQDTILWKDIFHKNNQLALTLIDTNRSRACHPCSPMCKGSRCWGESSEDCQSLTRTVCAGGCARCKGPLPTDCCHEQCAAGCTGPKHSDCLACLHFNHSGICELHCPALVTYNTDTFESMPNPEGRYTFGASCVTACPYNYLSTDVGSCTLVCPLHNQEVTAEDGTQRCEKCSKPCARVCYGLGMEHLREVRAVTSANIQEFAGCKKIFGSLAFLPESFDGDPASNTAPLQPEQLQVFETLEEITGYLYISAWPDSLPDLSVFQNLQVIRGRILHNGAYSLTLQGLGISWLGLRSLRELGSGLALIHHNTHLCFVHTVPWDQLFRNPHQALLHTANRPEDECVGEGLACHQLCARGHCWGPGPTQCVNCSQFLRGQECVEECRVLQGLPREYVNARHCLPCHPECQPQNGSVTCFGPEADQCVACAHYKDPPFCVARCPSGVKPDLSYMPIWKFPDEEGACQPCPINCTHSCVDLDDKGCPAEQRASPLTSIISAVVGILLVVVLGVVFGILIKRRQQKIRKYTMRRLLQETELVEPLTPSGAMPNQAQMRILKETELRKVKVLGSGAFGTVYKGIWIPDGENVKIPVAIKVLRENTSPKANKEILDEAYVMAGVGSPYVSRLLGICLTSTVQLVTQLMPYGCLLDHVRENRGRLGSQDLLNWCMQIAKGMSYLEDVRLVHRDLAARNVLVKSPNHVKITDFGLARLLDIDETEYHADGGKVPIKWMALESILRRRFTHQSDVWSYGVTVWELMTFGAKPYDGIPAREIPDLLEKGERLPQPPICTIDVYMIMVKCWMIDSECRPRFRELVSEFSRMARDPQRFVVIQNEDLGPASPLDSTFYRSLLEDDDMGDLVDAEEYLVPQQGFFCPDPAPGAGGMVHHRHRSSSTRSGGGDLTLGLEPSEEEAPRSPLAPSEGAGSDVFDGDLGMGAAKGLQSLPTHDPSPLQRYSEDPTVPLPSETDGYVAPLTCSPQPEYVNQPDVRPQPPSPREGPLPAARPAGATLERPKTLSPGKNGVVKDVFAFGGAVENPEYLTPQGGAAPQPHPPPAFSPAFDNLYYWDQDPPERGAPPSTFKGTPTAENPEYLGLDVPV

Take `CC(=O)c1ccc(OCC(O)CN2CCN(CCO)CC2)cc1` (stereo not drawn): the viability in assay [1] is 116%; in assay [3] it was 116% (inactive); in assay [4], 99.2% (inactive); in assay [5], 96.3% (inactive); in assay [6] (setting [16]), 100%; in assay [6] (setting [17]), 96.3%. Moreover, the viability was 99% (inactive) in assay [12] and 101% (inactive) in [13]. Further, in assay [2], the Her2 level was 112% (inactive). For the same compound, the differential viability (reversal) in assay [6] (H69AR cells + 2 uM doxorubicin) is -3.92% (inactive). Further, the inhibition is -5.73% (inactive) in [7], 2.33% (inactive) in [8] and 1.13% (inactive) in assay [14]. The growth inhibition was -1.98% (inactive) in assay [9] and 4.8% (inactive) in assay [10]. Besides, the viability increase in assay [11] was 1.18% (inactive). Also, in assay [15], the RAM network inhibition is 1.57% (inactive).

Regarding `COc1ccc(S(=O)(=O)N(C)C2CCN(C)CC2)cc1`, the viability in assay [1] is 108%; in [3], 108% (inactive); in [4] it was 93.2% (inactive); in assay [5] it was 93.4% (inactive); in assay [6] (setting [16]), 82.3%; in assay [6] (setting [17]), 93.4%. In addition, the viability is 100% (inactive) in assay [12] and 96.9% (inactive) in [13]. Moreover, in [2], the Her2 level was 98% (inactive). For the same compound, the differential viability (reversal) in assay [6] (H69AR cells + 2 uM doxorubicin) was 11.1% (inactive). For the same compound, the results for the inhibition in assay [7], in assay [8] and in [14] were -4.8% (inactive), -2% (inactive) and 0.835% (inactive), respectively. The growth inhibition in assay [9] is -6.05% (inactive); in assay [10], -10.2% (inactive). Further, the viability increase in assay [11] is -3.82% (inactive). Besides, the RAM network inhibition in assay [15] is 5.99% (inactive).

As for `COc1ccc(C(=O)c2ccc(OC)c(N)c2)cc1N`, the viability in assay [1] was 119%; in assay [3], 119% (inactive); in assay [4], 49% (inactive); in [5] it was 16.9% (active); in assay [6] (setting [16]), 63.2%; in assay [6] (setting [17]), 16.9%. For the same compound, the viability in [12] is 15.2% (active); in assay [13] it was 17% (active). In addition, in assay [2], the Her2 level is 86% (inactive). For the same compound, in assay [6] (H69AR cells + 2 uM doxorubicin), the differential viability (reversal) is -46.3% (inactive). Moreover, the inhibition in assay [7] was 1.3% (inactive); in assay [8], -1.31% (inactive); in assay [14] it was 2.53% (inactive). The figures for the growth inhibition in assay [9] and in [10] were -20% (inactive) and -17.8% (inactive), respectively. In addition, the viability increase in assay [11] was -6.12% (inactive). In addition, in assay [15], the RAM network inhibition is 2.22% (inactive).

Regarding `CCOc1ccc(Cn2nnc(C(=O)NCc3ccc(OC)cc3)c2N)cc1`, the viability was 95% in [1]; 95% (inactive) in assay [3]; 74.3% (inactive) in assay [4]; 89.5% (inactive) in assay [5]; 91.6% in assay [6] (setting [16]); 89.5% in assay [6] (setting [17]). The figures for the viability in [12] and in assay [13] were 95.8% (inactive) and 94.8% (inactive), respectively. Moreover, the Her2 level in assay [2] is 102% (inactive). Moreover, the differential viability (reversal) in assay [6] (H69AR cells + 2 uM doxorubicin) was -2.11% (inactive). Besides, the inhibition was -4.67% (inactive) in assay [7], -4.33% (inactive) in assay [8] and 2.19% (inactive) in assay [14]. The growth inhibition in assay [9] was -3.91% (inactive); in assay [10], -6.16% (inactive). Moreover, the viability increase in assay [11] was -0.43% (inactive). Besides, the RAM network inhibition in assay [15] is 4.7% (inactive).

`CCOc1ccccc1NC(=O)CC1Nc2cc(C)c(C)cc2NC1=O` (stereo not drawn): the viability is 80.5% in assay [1]; 80.5% (inactive) in [3]; 68.7% (inactive) in assay [4]; 59.2% (inactive) in assay [5]; 85% in [6] (setting [16]); 59.2% in assay [6] (setting [17]). For the same compound, the viability is 77.5% (inactive) in [12] and 77.8% (inactive) in [13]. In addition, the Her2 level in assay [2] was 82% (inactive). Moreover, the differential viability (reversal) in assay [6] (H69AR cells + 2 uM doxorubicin) was -25.8% (inactive). Further, the inhibition was -1.67% (inactive) in [7], -5.5% (inactive) in assay [8] and 0.04% (inactive) in assay [14]. Besides, the growth inhibition in [9] is -16.7% (inactive); in assay [10], -12.1% (inactive). Also, in assay [11], the viability increase is -5.9% (inactive). Also, in assay [15], the RAM network inhibition is 5.85% (inactive).

Consider `COc1ccccc1NC1=C(C)C(=O)CC1`, for which the viability was 98% in assay [1]; 98% (inactive) in [3]; 90.4% (inactive) in assay [4]; 88.7% (inactive) in assay [5]; 74.1% in assay [6] (setting [16]); 88.7% in assay [6] (setting [17]). Further, the viability in assay [12] was 75.4% (inactive); in assay [13], 85.5% (inactive). The Her2 level in assay [2] is 72% (inactive). For the same compound, the differential viability (reversal) in assay [6] (H69AR cells + 2 uM doxorubicin) was 14.5% (inactive). The inhibition is -7.43% (inactive) in assay [7], -0.67% (inactive) in [8] and 1.62% (inactive) in assay [14]. Further, the growth inhibition was -1.07% (inactive) in assay [9] and -11.9% (inactive) in assay [10]. The viability increase in assay [11] was -4.17% (inactive). Further, the RAM network inhibition in assay [15] is -0.26% (inactive).

`CCC(=O)c1cc(F)c(N2CCN(C(=O)c3ccco3)CC2)cc1C`: the viability was 82% in assay [1]; 82% (inactive) in [3]; 91.2% (inactive) in assay [4]; 87.9% (inactive) in assay [5]; 96.3% in assay [6] (setting [16]); 87.9% in assay [6] (setting [17]). Also, the viability was 97.9% (inactive) in assay [12] and 88.3% (inactive) in [13]. In addition, the Her2 level in assay [2] was 90.5% (inactive). In addition, in assay [6] (H69AR cells + 2 uM doxorubicin), the differential viability (reversal) was -8.33% (inactive). Also, the results for the inhibition in assay [7], in [8] and in [14] were -0.8% (inactive), 2.13% (inactive) and 1.4% (inactive), respectively. For the same compound, the growth inhibition in assay [9] was -10.3% (inactive); in assay [10], -0.62% (inactive). Further, the viability increase in [11] is -0.95% (inactive). Further, the RAM network inhibition in [15] is 0.21% (inactive).

For `O=C(O)C1CCCN(S(=O)(=O)c2ccc(Cl)s2)C1` (stereo not drawn), the viability in assay [1] is 91%; in assay [3], 91% (inactive); in assay [4], 102% (inactive); in assay [5], 93.1% (inactive); in [6] (setting [16]) it was 88.6%; in [6] (setting [17]), 93.1%. Also, the viability in [12] was 100% (inactive); in assay [13], 102% (inactive). For the same compound, the Her2 level in assay [2] is 124% (inactive). The differential viability (reversal) in assay [6] (H69AR cells + 2 uM doxorubicin) is 4.47% (inactive). For the same compound, the results for the inhibition in [7], in [8] and in assay [14] were -4.8% (inactive), 0.5% (inactive) and 2.21% (inactive), respectively. Besides, the growth inhibition was -4.79% (inactive) in assay [9] and 7.83% (inactive) in assay [10]. For the same compound, the viability increase in [11] is 0.34% (inactive). The RAM network inhibition in [15] is 0.99% (inactive).

On to `CCCc1cc(C(=O)Nc2ccccc2SC)no1`, for which the viability in assay [1] was 86%; in [3] it was 86% (inactive); in assay [4] it was 104% (inactive); in [5], 81.1% (inactive); in assay [6] (setting [16]) it was 84.4%; in assay [6] (setting [17]), 81.1%. Further, the viability was 100% (inactive) in assay [12] and 93.4% (inactive) in [13]. Besides, in assay [2], the Her2 level is 90.5% (inactive). For the same compound, the differential viability (reversal) in [6] (H69AR cells + 2 uM doxorubicin) is -3.34% (inactive). Also, the inhibition in [7] was 0.9% (inactive); in [8], 5.67% (inactive); in [14] it was 0.2% (inactive). Besides, the growth inhibition in assay [9] was -11.4% (inactive); in [10], -21.2% (inactive). Besides, in assay [11], the viability increase was -3.07% (inactive). Besides, the RAM network inhibition in [15] is 1.56% (inactive).
